For 16 molecules, Potency and outcome results are on record in PubChem BioAssay (NCATS).

In test [1] the target is Cytochrome P450 2C19 (Homo sapiens) (UniProt P33261). Kind of test: qHTS Assay for Inhibitors and Substrates of Cytochrome P450 2C19 (AID 899). Note: nearly all actives have a fitted effect of over 60% in size. Note: potency is the fitted concentration of half-maximal effect. The essentials: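 5nM enzyme + 10uM Luciferin-H EGE (=KM), 50mM KPO4; cpd pin-transferred, 10 min 37C; NADPH regen, 60 min 37C; stopped w/ luciferin detection reagent, 20 min; luminescence. Normalized to 57uM ketoconazole (AC100).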

A short description of test [2]: qHTS Assay for Identification of Small Molecule Agonists for Thrombopoietin (TPO) Signaling Pathway (AID 917). The essentials:
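Cell-based luciferase reporter screen. Mouse Ba/F3 line stably expressing human TPO receptor; IL-3 removed overnight before plating. Co-treatment with compound and EC50 TPO (26 pM), 24 hrs at 37 C, then luminescence.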
Background: In qHTS, concentration-response curves come from the screen itself.

Test [3] deals with Muscarinic acetylcholine receptor M1 (Rattus norvegicus) (UniProt P08482). Kind of test: qHTS Assay for Antagonists of Acetylcholine Muscarinic M1 Receptor: Measurement of IP-One Response (AID 944). Note: nearly all actives have a fitted effect of over 75% in size. A digest of the protocol: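 Read-out: HTRF competition between d2-IP1 and Eu-cryptate anti-IP1 antibody, emission 620 and 665 nm. Stimulus was carbachol, EC80 (200 nM), for 30 min in M1-CHO cells (rat receptor), after 10 min compound pre-treatment.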

Test [4] deals with Pyruvate kinase (Leishmania mexicana) (UniProt Q27686). Kind of test: qHTS Validation Assay for Inhibitors of Leishmania Mexicana Pyruvate Kinase (AID 945). The essentials:
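Luminescent ATP detection (PKLight) after a 1 h room-temperature reaction of 0.2 nM LmPYK E451W mutant with 0.5 mM PEP and 0.1 mM ADP at pH 7.2. Activity is normalized to DMSO-only control wells.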

Test [5] in a line: Confirmation and Secondary Assay for Modulators of Hemoglobin Beta Chain Splicing at IVS2 654 locus (AID 910).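 Note: HeLa cells stably carrying EGFP split by mutant beta-globin IVS2-654 intron.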 A digest of the protocol:
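Readout: per-well total peak green fluorescence (488 nm ex, 500–520 nm em) from objects 5–250 µm, reflecting correct splicing of an EGFP-654 reporter. Compounds were applied for 2 days at 37 °C to overnight-plated HeLa EGFP-654 cells; controls were DMSO and 500 nM IVS2-654 PNA.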

Test [6] in a line: Confirmation and Secondary Assay for Modulators of Hemoglobin Beta Chain Splicing at IVS2 705 locus (AID 930).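 Note: HeLa cells stably expressing the EGFP-705 splicing reporter; GFP fluorescence per well restored by corrected splicing of the IVS2-705 intron in EGFP; series mostly up to about 46 µM.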 A digest of the protocol: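 Read-out: total peak GFP fluorescence per well (488 nm excitation, 500-520 nm emission) by laser-scanning cytometry. Cells: HeLa EGFP-705 splicing reporter, 2 days compound exposure in Optimem/2% FCS.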
Test [7] can be described thus: Cell Viability - LYMP2-001 (AID 921).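 Note: series mostly up to about 92 µM; cells exposed to compound for 24 h at 37 °C; nearly all actives have a fitted effect of over 70% in size.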 A digest of the protocol: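 Steps: seed 2500 lymphoblastoid cells/well; 5 hr, 37 C; add compound; 24 hr, 37 C; CellTiter-Glo reagent, 30 min room temperature; read luminescence. Concentration-response modeled by Hill equation for AC50.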
Test [8] is described as follows: qHTS Assay for Identification of Small Molecule Antagonists for Thrombopoietin (TPO) Signaling Pathway (AID 918). Note: potency is the fitted concentration of half-maximal effect; nearly all actives have a fitted effect of over 60% in size. The note with it: TPO-dependent cell signaling reporter, antagonist mode. A digest of the protocol: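 Luminescence read-out: GPIIb-promoter luciferase in Ba/F3 cells carrying human TPO receptor. Compounds added with 26 pM TPO (EC50), 24 hrs, 37 C, 5% CO2; cells deprived of IL-3 overnight beforehand. Inhibition of signal scored.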

In test [9] the target is Muscarinic acetylcholine receptor M1 (Rattus norvegicus) (UniProt P08482). Kind of test: qHTS Assay for Antagonists of Acetylcholine Muscarinic M1 Receptor: Kinetic Measurement of Intracellular Calcium Response (AID 943).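 Note: Fluo-4 calcium signal as peak divided by basal fluorescence over 4 min; series mostly up to about 35 µM; nearly all actives have a fitted effect of over 75% in size.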 The essentials:
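Read-out: peak over basal Fluo-4 fluorescence, kinetic at 1 Hz for 4 min after EC80 carbachol (100 nM final). Rat M1-CHO cells, dye loaded 1 h at 37C, compound added 10 min before agonist.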

Records with an inconclusive call do not appear. A call without a number means that no potency is given here. Active and inactive are the calls of the source. Calls come from the whole dose curve; as a rule, active = well fitted curve in the direction sought with a large enough effect; inconclusive = small, poorly fitted or top-dose-only effect, or another doubt; inactive = no such curve, though single readings can be large; an effect the other way counts as inactive or inconclusive.

Chain of Pyruvate kinase (Leishmania mexicana) (Q27686 2-499 E452W): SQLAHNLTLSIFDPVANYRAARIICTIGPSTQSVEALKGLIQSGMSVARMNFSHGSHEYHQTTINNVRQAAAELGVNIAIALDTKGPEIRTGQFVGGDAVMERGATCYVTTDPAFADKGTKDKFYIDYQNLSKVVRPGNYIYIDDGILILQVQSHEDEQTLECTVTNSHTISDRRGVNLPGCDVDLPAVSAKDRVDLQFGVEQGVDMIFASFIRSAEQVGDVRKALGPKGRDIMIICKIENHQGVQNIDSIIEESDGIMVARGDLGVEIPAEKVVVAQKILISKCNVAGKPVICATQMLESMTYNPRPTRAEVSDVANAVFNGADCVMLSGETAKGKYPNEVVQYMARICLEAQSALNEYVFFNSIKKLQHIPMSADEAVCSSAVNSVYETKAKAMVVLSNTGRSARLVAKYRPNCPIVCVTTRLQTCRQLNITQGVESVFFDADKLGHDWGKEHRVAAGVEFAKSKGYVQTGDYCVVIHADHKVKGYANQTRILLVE
Chain of Muscarinic acetylcholine receptor M1 (Rattus norvegicus) (P08482 whole entry, looked up): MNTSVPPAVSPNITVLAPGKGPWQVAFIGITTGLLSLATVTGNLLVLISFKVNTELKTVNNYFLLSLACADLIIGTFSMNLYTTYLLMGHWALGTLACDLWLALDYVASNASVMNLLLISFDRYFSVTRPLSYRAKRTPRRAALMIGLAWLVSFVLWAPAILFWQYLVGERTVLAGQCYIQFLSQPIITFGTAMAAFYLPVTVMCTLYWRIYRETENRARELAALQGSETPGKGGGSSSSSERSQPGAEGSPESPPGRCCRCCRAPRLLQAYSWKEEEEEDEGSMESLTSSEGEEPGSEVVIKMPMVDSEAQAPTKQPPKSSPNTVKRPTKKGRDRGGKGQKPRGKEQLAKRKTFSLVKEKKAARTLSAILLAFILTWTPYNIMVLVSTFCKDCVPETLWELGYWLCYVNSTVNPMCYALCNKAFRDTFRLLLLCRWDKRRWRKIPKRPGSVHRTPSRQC
Chain of Cytochrome P450 2C19 (Homo sapiens) (P33261 whole entry, looked up): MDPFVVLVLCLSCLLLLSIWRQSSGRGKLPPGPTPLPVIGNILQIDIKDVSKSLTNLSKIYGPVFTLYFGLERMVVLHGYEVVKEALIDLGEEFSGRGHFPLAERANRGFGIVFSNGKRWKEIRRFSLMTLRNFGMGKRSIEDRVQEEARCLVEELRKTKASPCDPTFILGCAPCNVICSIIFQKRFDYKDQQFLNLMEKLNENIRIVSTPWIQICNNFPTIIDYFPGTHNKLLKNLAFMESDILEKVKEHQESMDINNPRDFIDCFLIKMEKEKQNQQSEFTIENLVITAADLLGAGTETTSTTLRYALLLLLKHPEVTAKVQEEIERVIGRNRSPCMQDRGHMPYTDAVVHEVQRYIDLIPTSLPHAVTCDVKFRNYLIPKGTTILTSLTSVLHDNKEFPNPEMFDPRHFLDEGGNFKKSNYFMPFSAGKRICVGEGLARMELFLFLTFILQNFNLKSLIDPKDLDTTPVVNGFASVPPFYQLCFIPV

For `CC1=C(CC(=O)O)c2cc(F)ccc2/C1=C\c1ccc(S(C)(=O)=O)cc1`, the Potency entry in test [1] and in test [3] was “inactive” in each case. For the same molecule, the molecule was classed as inactive in [2] and in test [4].
In the case of `Cc1ccc(C(C)C)cc2c(C)ccc1-2`, the molecule was classed as inactive in [5]. In test [6], the Potency result was “inactive”.
Consider `CCCCOC(=O)c1ccc(O)cc1`, for which the Potency in [1] was 6.31 µM (active). Moreover, in [7], the outcome was inactive.
Regarding `CN(C)CCCN1c2ccccc2Sc2ccc(Cl)cc21`, the molecule was called inactive in test [5] and in test [4]. In addition, the Potency in test [8] was 12.6 µM (active). Besides, in test [6], the Potency result is “inactive”.
As to `O=C1c2c(O)cccc2Cc2cccc(O)c21`, the result in test [5] and in [7] was inactive. Besides, the Potency entry in [6] was “inactive”.
Regarding `CCN(CC)CCNC(=O)c1cc(Cl)c(N)cc1OC`, the molecule was classed as inactive in test [5], in test [2] and in test [4]. Moreover, the Potency result in test [6] and in [3] was “inactive” each time.
With `OCCN1CCN(CCCN2c3ccccc3Sc3ccc(Cl)cc32)CC1`, the call in [5] and in test [4] was inactive. The Potency in test [8] was 15.8 µM (active). Further, the Potency entry in [6] was “inactive”.
On to `O=c1cc(CO)occ1O`, for which, in [1], the Potency entry is “inactive”.
On to `Oc1cccc(O)c1`, for which the call in test [5] and in [7] was inactive. Besides, the Potency result in [6] was “inactive”.
Consider `CC1=C(CC(=O)O)c2cc(F)ccc2/C1=C\c1ccc(S(C)=O)cc1` (configuration not stated), for which the call in [5], in test [2] and in [4] was inactive. For the same molecule, the Potency entry in test [6] is “inactive”.
With `Nc1cc(=O)[nH]c(N)n1`, the Potency entry in test [1], in test [9] and in [3] was “inactive” throughout. Also, the molecule was classed as inactive in test [2] and in [4].
For the molecule `O=C1NS(=O)(=O)c2ccccc21`, the molecule was called inactive in test [5]. Also, the Potency result in test [6] was “inactive”.
For the molecule `COc1ccc(Cl)cc1C(=O)NCCc1ccc(S(=O)(=O)NC(=O)NC2CCCCC2)cc1`, the outcome in test [5], in test [2] and in test [4] was inactive. In addition, the Potency entry in test [6] and in test [3] was “inactive” in each case.
For `CN(C)CCCN1c2ccccc2CCc2ccccc21`, the outcome in [1], in test [2] and in [4] was inactive.
In the case of `CC12CCC(CC1)C(C)(C)O2`, the outcome in test [5] and in test [7] was inactive. Besides, the Potency result in [6] is “inactive”.
For the molecule `NC(=O)NC(=O)Cc1ccccc1`, the outcome in test [5] was inactive. Further, the Potency entry in test [6] is “inactive”.
